Screens deposited in PubChem BioAssay by several laboratories.
TROY NFkB inh = inhibitors of TROY-driven NF-kB signaling, primary screen, Q293 LMP1-TROYcd cells, NF-kB luciferase, uHTS; Q293 LMP1-TROYcd NF-kB luciferase reporter, 4 h; inhibition, % at 10 µM; 360,000 tested, 0.98% active; AID 1347056, 2019;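 active = compounds whose plate-normalised and pattern-corrected inhibition of the luciferase reporter signal at the single screening dose is 50% or more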
MITF TRPM1 HTS = activators of MITF-driven TRPM1 promoter reporter, primary screen, cell-based, SK-MEL-5, luciferase, single point; SK-MEL-5 TRPM1-promoter luciferase, 24 h; % of positive control, neutral wells = 0; activation, % at 12.5 µM; 300,000 tested, 0.75% active; AID 588334, 2011;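 active = mean activation of at least 80% with every replicate also reaching 80%; inconclusive = mean reaches 80% but some replicate falls short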;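 note: 0% = neutral control wells and 100% = parthenolide positive control wells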
TWEAK Fn14 block = inhibitors of TWEAK-Fn14 signaling, primary screen, luciferase reporter cells, uHTS | TWEAK-stimulated Fn14 reporter cells, luciferase luminescence, 8 h | inhibition, % at 10 µM | 360,000 tested, 2% active | AID 1159606, 2016; in the data active = inhibition above about 50%
LGR2 inh = inhibitors of bursicon-induced LGR2 CRE-luciferase signal, primary screen, cell-based, HEK293, CRE-luciferase reporter, bursicon stimulation. inhibition, % at 9.99 µM. Drosophila bursicon receptor LGR2 (rickets). bursicon-stimulated, 4 h. 380,000 tested, 0.35% active;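 active = drop in luminescence signal, shown as inhibition above about 50% in the replicate tests, limit read from the data, passing the limit was not always enough; inconclusive = probably only some replicates passing the limit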;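 note: agonist challenge used bursicon conditioned medium at about half maximal strength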
MITF TRPM1 inh = inhibitors of MITF-dependent TRPM1 promoter reporter, primary screen, cell-based, SK-MEL-5, single point, luciferase; SK-MEL-5 TRPM1 promoter luciferase, 24 h; inhibition, % at 12.5 µM; 330,000 tested, 0.83% active; AID 488899, 2010;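 active = mean inhibition across replicates of 60% or more, whatever share of single replicates reaches that level; inconclusive = some that reach 60%, reason not given; inactive = mean inhibition across replicates below 60%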
EBV LMP1 NFkB = EBV LMP1-driven NF-kappaB luciferase reporter inhibitors, primary screen, cell-based, luminescence, single point | AID 504558, 2011 | LMP1-induced NF-kappaB luciferase reporter cells | 350,000 tested, 0.69% active | inhibition, % at 12.5 µM; in the data active = inhibition above about 41%; inconclusive = no clear call, values can overlap the other calls;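 note: 0% = neutral control wells and 100% = reference inhibitor control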
* hit, by the source's call; ? = inconclusive; · = not tested or not shown. Rows were chosen to be rich in hits. Some 3% of all compounds tested hit in one or more screens of this group.

SMILES	TROY NFkB inh	MITF TRPM1 HTS	TWEAK Fn14 block	LGR2 inh	MITF TRPM1 inh	EBV LMP1 NFkB
Oc1[nH]c2ccc(Br)cc2c1N=NC(=S)N1CCOCC1	49.3	-98.7	104.7*	-1.6	98.6*	9.9
O=C(NC(=O)c1ccccc1)Nc1ccccn1	72.9*	-80.8	94.8*	88.6*	81.3*	71.3*
COc1ccc(/C=N/NC(=O)c2ccc(N(C)S(=O)(=O)c3ccccc3)cc2)c(OC)c1	13.4	-5.6	-12.9	-14.8	11.9	15.4
COc1ccc(N(C(=O)c2ccncc2)S(=O)(=O)c2cccs2)cc1	13.4	-10.2	22.2	12.3	11.4	0.7
CC1CC(C)CN(c2ncnc3c2cnn3C)C1 (stereo unspecified)	-10.5	-15.9	-4.1	7.8	17.7	-7.5
O=C1Nc2cc(C(=O)NCCCN3CCCC3)ccc2S/C1=C/c1cccc(Cl)c1	1.9	·	-11.0	5.9	·	-38.4
Cc1noc(C)c1NC(=O)Nc1ccc2c(c1)C(=O)N([C@H](C)CO)C[C@@H](C)[C@H](CN(C)S(=O)(=O)c1ccccc1)O2	·	·	·	-1.5	·	·
C[C@H](NC(=O)C[C@@H]1CC[C@@H](NC(=O)C2CCOCC2)[C@@H](CO)O1)c1ccccc1	·	·	·	1.3	·	·
CCC1CCCCN1CCCNC(=O)C1CCN(Cc2nc(-c3ccc(Cl)cc3)oc2C)CC1 (stereo unspecified)	-50.8	-98.8	-2.4	·	99.5*	-68.3
CO[C@@H](CN(C)C(=O)C1CC1)[C@H](C)CN(C(=O)Nc1ccc(C(F)(F)F)cc1)[C@@H](C)CO	·	·	·	-5.2	·	·
CC1CCN(c2ccc(NC(=S)NC(=O)c3ccco3)cc2)CC1	-60.4	16.6	-3.2	·	-24.5	-6.8
COc1ccc(CNc2nc3ccccc3s2)cc1OC	-33.5	·	-14.1	-35.3	-44.0	22.1
CC(C)c1ccc2c(c1)C(N1CCNCC1)Cc1ccc(F)cc1S2 (stereo unspecified)	·	·	·	103.6*	·	·
COc1ccc(NCC(O)COc2ccc(C(C)(C)C)cc2)cc1 (stereo unspecified)	-21.1	-6.7	3.5	-16.6	8.2	42.6*
O=C(Oc1ccc(/C=N/O)cc1)c1ccccc1Cl	-50.3	44.2	-7.8	-91.1	-39.7	4.2
CCCC#Cc1cnc2c(c1)C(=O)N([C@H](C)CO)C[C@H](C)[C@@H](CN(C)C)O2	·	·	·	-3.1	·	·
Cn1c2ccccc2c(=O)c2c(=O)n(C3CCCCC3)c(-c3ccco3)nc21	-30.7	-68.6	-39.5	?	70.4*	-3.2
COc1cccc(C(=O)O/N=C(\N)c2ccccn2)c1OC	4.6	-23.8	81.0*	69.5*	26.9	51.8*
O=[N+]([O-])c1ccc2nc(NN=Cc3ccc(O)cc3)sc2c1	66.2*	-17.4	69.0*	104.8*	20.9	-9.5
Cc1nc(NC(=O)CSc2ccc(-c3nc4ccccc4[nH]3)cn2)sc1C	-39.5	7.6	20.4	8.1	-8.5	-13.6
Cc1cc(NCCCn2ccnc2)n2ncc(-c3ccccc3)c2n1	80.8*	-57.1	98.6*	·	57.9	50.3*
CCCOc1ccc(-c2cnc(N)s2)cc1	-2.5	87.6*	-13.3	-33.5	-87.0	-27.2
Cc1ccc2ncnc(Nc3cccc(C(=O)O)c3)c2c1	10.6	-10.2	-18.2	11.0	10.6	0.7
Cc1cc(Cl)c(S(=O)(=O)N2CCSCC2)cc1OCC(=O)NC1CCCCC1	41.1	·	60.9*	·	47.9	23.6
CC(=O)c1c(O)cc(O)c(C(C)=O)c1O	59.0*	-11.1	-27.9	·	13.2	3.1
Cc1ccc(N2CC(C(=O)Nc3ccc4c(c3)OCCO4)CC2=O)cc1C (stereo unspecified)	46.5	1.1	54.4*	12.5	-4.5	-1.8
O=C1CCC(=O)N1c1ccc(-c2nc3ccccc3s2)cc1	82.7*	-15.2	90.4*	-9.7	15.6	0.7
CO[C@H]1CN(C)C(=O)c2ccc(NC(=O)Cc3ccccc3)cc2OC[C@H](C)N(CC2CC2)C[C@@H]1C	·	·	·	10.6	·	·
CC(C)(C)c1ccc(C(=O)Nc2ccc(F)cc2)s1	-37.6	90.9*	-18.1	-52.1	-86.1	-58.5
